From PubChem BioAssay AID1259349 (Broad Institute, 2017)
Where “and” joins values, the source holds several entries; their conditions need not be identical. Equal entries are not always repeated. Among all 17,000 compounds or so, about 1,100 (6.5%) were called active.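 Rule for the calls: active = z-score of -3 or lower, meaning strong loss of probe binding signal; inactive = the rest.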 The full list was thinned out, with actives kept by preference. More than one record can exist for a structure, and the calls need not agree.

target: Insulin-degrading enzyme (Homo sapiens) (UniProt P14735); test: exo-site inhibitors of human IDE, primary screen, biochemical, fluorescence anisotropy, probe displacement (AID 1259349); conditions: purified IDE, FL-6b probe fluorescence polarization; at 20 µM; stronger effect = lower value;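 note: His-tagged human IDE residues 42-1019 made in E. coli with 30 nM FL-6b probe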
Sequence (P14735 42-1019 limits assumed): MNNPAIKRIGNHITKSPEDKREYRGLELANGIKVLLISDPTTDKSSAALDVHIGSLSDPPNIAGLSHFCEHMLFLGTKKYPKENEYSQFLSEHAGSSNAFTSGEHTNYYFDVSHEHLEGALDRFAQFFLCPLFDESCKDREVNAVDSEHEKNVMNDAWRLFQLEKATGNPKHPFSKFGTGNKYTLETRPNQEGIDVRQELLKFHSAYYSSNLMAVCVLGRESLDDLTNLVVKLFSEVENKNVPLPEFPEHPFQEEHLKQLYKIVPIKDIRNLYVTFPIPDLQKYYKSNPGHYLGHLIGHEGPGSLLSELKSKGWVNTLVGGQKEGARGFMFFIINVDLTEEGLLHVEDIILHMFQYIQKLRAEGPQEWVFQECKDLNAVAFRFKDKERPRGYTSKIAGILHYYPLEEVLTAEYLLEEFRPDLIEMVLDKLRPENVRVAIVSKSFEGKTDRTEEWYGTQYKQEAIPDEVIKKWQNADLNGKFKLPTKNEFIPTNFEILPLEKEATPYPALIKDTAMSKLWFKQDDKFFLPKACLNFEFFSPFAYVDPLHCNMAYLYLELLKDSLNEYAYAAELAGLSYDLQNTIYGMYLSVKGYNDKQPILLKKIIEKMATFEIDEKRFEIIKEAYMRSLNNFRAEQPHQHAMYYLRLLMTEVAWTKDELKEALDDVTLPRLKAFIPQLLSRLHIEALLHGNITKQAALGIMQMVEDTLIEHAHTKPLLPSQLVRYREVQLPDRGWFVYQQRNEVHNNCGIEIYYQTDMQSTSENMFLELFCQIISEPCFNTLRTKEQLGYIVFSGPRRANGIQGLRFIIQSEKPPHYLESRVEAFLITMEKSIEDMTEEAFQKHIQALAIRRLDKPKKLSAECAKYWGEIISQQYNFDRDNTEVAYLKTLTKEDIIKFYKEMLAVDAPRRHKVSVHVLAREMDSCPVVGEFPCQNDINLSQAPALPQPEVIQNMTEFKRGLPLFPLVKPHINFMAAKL

Row | Compound | z-score
1 | O=C(Cc1ccccn1)N1CC(=O)N2[C@H](CO)[C@H](c3ccc(C#CCC4CCCC4)cc3)[C@@H]2C1 | 0.616 (inactive)
2 | Cn1cnc(S(=O)(=O)N2CCCCN3[C@H](CO)[C@@H](c4ccc(-c5ccc(F)cc5)cc4)[C@@H]3C2)c1 | 3.91 (inactive)
3 | CCCC#Cc1ccc([C@H]2[C@H](CO)N3CCCCN(S(=O)(=O)CC)C[C@@H]23)cc1 | 3.45 (inactive)
4 | O=C(C1CCC1)N1CC(=O)N2[C@H](C1)[C@@H](c1ccc(-c3ccccc3F)cc1)[C@@H]2CO | -10.1 (active)
5 | CCCNC(=O)N1[C@@H]2CNC[C@H]1C2c1ccc(-c2ccccc2)cc1 (some centres not stated) | 0.774 (inactive) and 1.73 (inactive)
6 | Cc1cccc(-c2ccc([C@H]3[C@@H](CO)N4CCCCN(Cc5cncnc5)C[C@H]34)cc2)c1 | -5.22 (active)
7 | COc1ccc(-c2ccccc2[C@H]2[C@@H](CO)N(C(=O)c3cccnc3)[C@H]2C#N)cc1 | 0.00658 (inactive)
8 | C[C@@H]1CN([C@H](C)CO)C(=O)c2cc(NC(=O)NC3CCCCC3)ccc2O[C@@H]1CN(C)S(C)(=O)=O | 0.86 (inactive)
9 | COc1ccc2c3c([nH]c2c1)[C@H](CO)N(Cc1ccc(F)cc1)CC31CCN(Cc2ccccn2)CC1 | -1.44 (inactive)
10 | CN(C)CC(=O)N1CC2(C1)[C@H](c1ccccc1)[C@H](CO)N2C(=O)C1CC1 | -1.06 (inactive)
11 | CN1C(=O)c2cc(NC(=O)Nc3ccccc3Cl)ccc2OC[C@H]2O[C@H](CC(=O)NCCCN3CCOCC3)CC[C@H]21 | -1.04 (inactive)
12 | CCCC#Cc1ccc([C@H]2[C@@H](CO)N3C(=O)CN(C(=O)c4ccncc4)C[C@H]23)cc1 | 0.281 (inactive)
13 | CCC(=O)N1CCCCN2[C@H](CO)[C@@H](c3ccc(-c4cccnc4)cc3)[C@H]2C1 | 0.698 (inactive)
14 | C[C@@H]1CC(=O)N[C@H](c2ccccc2)C/C=C\C[C@H](c2ccccc2)NC1=O | 1.16 (inactive)
15 | CCCC#Cc1ccc([C@H]2[C@H]3CN(C(=O)c4cccnc4)CC(=O)N3[C@H]2CO)cc1 | 0.452 (inactive)
16 | N#C[C@@H]1[C@@H](c2ccc(-c3ccccc3F)cc2)[C@@H](CO)N1C(=O)C1CC1 | -5.9 (active)
17 | OC[C@H]1[C@H](c2ccc(-c3cccnc3)cc2)[C@H]2CN(Cc3ccccn3)CCCCN21 | -3.14 (active)
18 | C[C@@H](NC(=O)C[C@H]1CC[C@H]2[C@H](COc3ccc(NS(=O)(=O)c4ccc(Cl)cc4)cc3C(=O)N2C)O1)c1ccccc1 | 0.297 (inactive)
19 | CCCNC(=O)N1[C@@H]2CNC[C@H]1C2c1ccc(-c2cccc(C)c2)cc1 (some centres not stated) | 0.449 (inactive) and -6.06 (active)
20 | CCCC#Cc1ccc([C@@H]2[C@H](CO)N3CCCCN(S(=O)(=O)c4ccccc4F)C[C@@H]23)cc1 | -4.86 (active)
21 | CC(C)C#Cc1ccc([C@@H]2[C@@H](C#N)N(C(=O)C3CC3)[C@@H]2CO)cc1 | 1.34 (inactive)
22 | O=C(c1ccncc1)N1CCCCN2[C@H](CO)[C@H](c3ccc(-c4ccccc4)cc3)[C@H]2C1 | -4.53 (active)
23 | O=C(c1cnccn1)N1CC(=O)N2[C@H](C1)[C@H](c1ccc(/C=C/c3ccccc3)cc1)[C@@H]2CO | -7.53 (active)
24 | CC(C)NC(=O)N1CCCCN2[C@H](CO)[C@@H](c3ccc(Br)cc3)[C@H]2C1 | 2.67 (inactive)

Row | Compound | z-score
25 | CCCNC(=O)N1CC(=O)N2[C@H](CO)[C@@H](c3ccc(-c4ccc(F)cc4)cc3)[C@H]2C1 | -0.254 (inactive)
26 | C[C@@H]1CN([C@H](C)CO)C(=O)Cc2cc(N(C)C)ccc2O[C@H]1CN(C)C(=O)NC1CCCCC1 | -0.478 (inactive)
27 | N#C[C@H]1[C@@H](c2ccccc2-c2ccccc2F)[C@@H](CO)N1C(=O)C1CCC1 | -0.535 (inactive)
28 | O=C(C1CCOCC1)N1CC(=O)N2[C@H](CO)[C@H](c3ccc(C#Cc4cccc(F)c4)cc3)[C@H]2C1 | -19.3 (active)
29 | N#C[C@@H]1[C@H](c2ccc(C#Cc3ccccc3F)cc2)[C@H](CO)N1C(=O)C1CCCCC1 | -0.57 (inactive)
30 | N#C[C@@H]1[C@@H](c2ccc(C3=CCCCC3)cc2)[C@@H](CO)N1C(=O)c1cccc(F)c1 | 2.45 (inactive)
31 | CC(C)C#Cc1ccc([C@H]2[C@H](CO)N3CCCCN(C(=O)c4ccc(F)cc4)C[C@@H]23)cc1 | 1.11 (inactive)
32 | CC(=O)N1CCCCN2[C@H](C1)[C@@H](c1ccc(-c3ccc(F)cc3)cc1)[C@@H]2CO | 0.352 (inactive)
33 | O=C(c1cnccn1)N1CC(=O)N2[C@H](C1)[C@@H](c1ccc(C3=CCCCC3)cc1)[C@@H]2CO | 0.336 (inactive)
34 | CS(=O)(=O)Nc1ccc2c(c1)[C@@H]1C[C@H](CC(=O)NCc3cc(F)ccc3F)O[C@@H](CO)[C@@H]1O2 | -0.994 (inactive)
35 | COCC(=O)N1CCCCN2[C@H](C1)[C@@H](c1ccc(-c3ccccc3)cc1)[C@@H]2CO | 1.64 (inactive)
36 | CO[C@@H]1CN(C)C(=O)c2cc(NS(=O)(=O)c3cccc(Cl)c3)ccc2OC[C@@H](C)NC[C@@H]1C | -0.0121 (inactive)
37 | O=C(CC1CC1)N1CC(=O)N2[C@H](CO)[C@H](c3ccc(C#Cc4ccc(F)cc4)cc3)[C@@H]2C1 | 3.38 (inactive)
38 | COc1ccc(CN2CCCCN3[C@H](C2)[C@H](c2ccc(-c4ccc(OC)cc4)cc2)[C@@H]3CO)cc1 | 3.61 (inactive)
39 | CN(C)CC(=O)N1[C@H](C#N)[C@H](c2ccccc2-c2cccc(C(=O)N(C)C)c2)[C@@H]1CO | 4.1 (inactive)
40 | COCC(=O)N1[C@H](CO)[C@H](c2ccccc2-c2ccc(C)cc2)[C@@H]1C#N | 0.234 (inactive)
41 | CCCNC(=O)N1[C@H](CNC(=O)c2cccc(F)c2)[C@H](c2ccccc2)[C@@H]1CO | 1.46 (inactive)
42 | CN(C)C(=O)c1cccc(-c2ccc([C@H]3[C@H]4CN(C(=O)Cc5ccccc5)CC(=O)N4[C@H]3CO)cc2)c1 | 1.91 (inactive)
43 | N#C[C@H]1[C@H](c2ccccc2)[C@@H](CO)N1C(=O)c1cccnc1 | 1.75 (inactive)
44 | COCC(=O)N1CC(=O)N2[C@H](C1)[C@@H](c1ccc(C#Cc3cccc(OC)c3)cc1)[C@@H]2CO | -5.09 (active)
45 | CNC[C@@H]1OCCCC[C@H](C)Oc2ccc(NC(=O)Nc3ccc(OC)cc3)cc2C(=O)N([C@H](C)CO)C[C@@H]1C | 1.03 (inactive)
46 | Cc1cccc(-c2ccc([C@@H]3[C@H](CO)N4CCCCN(Cc5ccncc5)C[C@@H]34)cc2)c1 | -5.19 (active)
47 | C[C@H](NC(=O)C[C@H]1CC[C@H]2[C@@H](COC[C@H](O)CN2C(=O)Nc2cccc(Cl)c2)O1)c1ccccc1 | 1.23 (inactive)
48 | O=S(=O)(c1ccccc1F)N1[C@@H]2CNC[C@H]1C2c1ccc(-c2cncnc2)cc1 (some centres not stated) | 2.04 (inactive)

Row | Compound | z-score
49 | COc1ccccc1C#Cc1ccc([C@@H]2[C@@H](CO)N3CCCCN(S(C)(=O)=O)C[C@@H]23)cc1 | -10.2 (active)
50 | CC(C)C#Cc1ccc([C@H]2[C@@H](C#N)N(C(=O)CN(C)C)[C@H]2CO)cc1 | 0.732 (inactive)
51 | COc1ccc2c3c([nH]c2c1)[C@H](CO)N(Cc1ccccc1Cl)CC31CN(C(=O)C2CC2)C1 | -4.06 (active)
52 | OC[C@@H]1[C@H](c2ccc(C3=CCCC3)cc2)[C@H]2CN(Cc3ccncc3)CCCCN12 | 1.19 (inactive)
53 | CCCN1C[C@@H](C)[C@@H](OC)CN(C)C(=O)c2cc(NC(=O)C3CCC3)ccc2OC[C@H]1C | -0.201 (inactive)
54 | COc1ccc2c3c([nH]c2c1)[C@@H](CO)N(Cc1cc(F)ccc1F)CC31CN(C(=O)C2CCC2)C1 | -1.31 (inactive)
55 | O=C(Nc1ccc(C(F)(F)F)cc1)N1[C@@H]2CNC[C@H]1C2c1ccc(-c2ccncc2)cc1 (some centres not stated) | 3.1 (inactive) and 5.44 (inactive)
56 | C/C=C/c1ccc([C@H]2[C@@H](CNC(=O)NC(C)C)N(C(=O)C3CCC3)[C@H]2CO)cc1 | 1.01 (inactive)
57 | COc1ccccc1-c1ccc2c(c1)O[C@@H](CN(C)CC1CCOCC1)[C@H](C)CN([C@@H](C)CO)S2(=O)=O | -0.56 (inactive)
58 | CCCNC(=O)N1[C@H](C#N)[C@@H](c2ccccc2)[C@H]1CO | 3.95 (inactive)
59 | COCC#Cc1ccc([C@@H]2[C@H]3CN(C(=O)C4CCOCC4)CC(=O)N3[C@H]2CO)cc1 | 2.55 (inactive)
60 | O=C(c1ccncc1)N1CC(=O)N2[C@H](CO)[C@@H](c3ccc(-c4cccnc4)cc3)[C@H]2C1 | 2.02 (inactive)
61 | COc1ccccc1NC(=O)N1CC(=O)N2[C@H](CO)[C@@H](c3ccc(C#Cc4ccc(F)cc4)cc3)[C@H]2C1 | 3.22 (inactive)
62 | COc1ccc2c3c([nH]c2c1)[C@H](CO)N(C(=O)Nc1ccc(F)cc1)CC31CCN(CC2CCOCC2)CC1 | -0.0173 (inactive)
63 | O=C(C1CCCCC1)N1CC(=O)N2[C@H](CO)[C@@H](c3ccc(C#Cc4cccc(F)c4)cc3)[C@@H]2C1 | 1.96 (inactive)
64 | CCS(=O)(=O)N1[C@H](C#N)[C@H](c2ccc(-c3cccc(F)c3)cc2)[C@@H]1CO | 0.519 (inactive)
65 | CO[C@H]1CN(C)C(=O)c2cc(NC(=O)NC(C)C)ccc2OC[C@H](C)N(C(=O)CN(C)C)C[C@H]1C | -0.369 (inactive)
66 | CN(C)C(=O)c1cccc(-c2ccc(C3[C@@H]4CN(S(=O)(=O)c5ccc(F)cc5)C[C@H]3N4)cc2)c1 (some centres not stated) | 4.34 (inactive) and 3.12 (inactive)
67 | O=S(=O)(Cc1ccccc1)N1CCCCN2[C@H](CO)[C@@H](c3ccc(-c4cncnc4)cc3)[C@H]2C1 | 1.15 (inactive)
68 | COc1ccccc1NC(=O)N1CCCCN2[C@@H](CO)[C@@H](c3ccc(C#Cc4ccccc4)cc3)[C@@H]2C1 | -2.86 (inactive)
69 | Cc1cccc(-c2ccccc2[C@@H]2[C@H](C#N)N(c3ncc(-c4ccccc4)s3)[C@H]2CO)c1 | 4.05 (inactive)
70 | CCS(=O)(=O)Nc1ccc2c(c1)C(=O)N(C)[C@H]1CC[C@H](CC(=O)N[C@@H]3CCN(Cc4ccccc4)C3)O[C@H]1CO2 | -0.74 (inactive)
71 | C[C@H]1CN([C@@H](C)CO)S(=O)(=O)c2ccc(C#CC3(O)CCCC3)cc2O[C@@H]1CN(C)C(=O)Nc1cccc(F)c1 | -0.533 (inactive)
72 | O=C(C1CCC1)N1C[C@@H]2N[C@H](C1)C2c1ccc(-c2cncnc2)cc1 (some centres not stated) | 0.446 (inactive)
